Screens: PubChem BioAssay, several laboratories
Vif imaging = blocks HIV Vif function; HEK293T cells, Vif self-association by quenched fluorescence, imaging, 24 h; inhibition, % at 7.49 µM; hit rate 0.35% among 340,000; in the data active means inhibition above about 50%, passing the limit was not always enough; inconclusive means no clear call, values can overlap the other calls; inactive means below about 31%
SMARCA2 activ = SMARCA2 function activation, primary screen; activation, % at 9.1 µM; hit rate 1% among 370,000; MG213 cells, MMTV-luciferase reporter, dexamethasone, overnight; in the data active means activation above about 7.8%;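 further: 0% = vehicle wells and 100% = reference activator wells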
NadD block = inhibitors of Staphylococcus aureus NadD; hit rate 0.78% among 360,000; purified NadD enzyme, colorimetric absorbance read-out; inhibition, % at 20 µM; in the data active means inhibition above about 26%
SKN-1 block = blocks SKN-1 activity in C. elegans | hit rate 0.49% among 360,000 | inhibition, % at 21.8 µM | C. elegans VP596 Pgst-4::GFP/RFP ratio, acrylamide-induced, 24 h | AID 624304;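 active means interference check ratio from 0.5 to 1.5 plus GFP to RFP signal ratio inhibition reaching or exceeding a fixed threshold, cut at about 30% in these data, passing the limit was not always enough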
esBAF inh = inhibitors of esBAF chromatin remodeling in mouse ES cells. Bmi1-luciferase knock-in reporter, 24 h; 100% = twice the neutral-well signal. reporter increase, % at 12.5 µM. hit rate 2% among 350,000; in the data active means activation above about 40%; inconclusive means no clear call, values can overlap the other calls;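 further: 0% = median of the plate's neutral control wells and 100% = double that signal; a rise in the Bmi1 reporter signal indicates esBAF inhibition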
NR3A LBD binder = modulators (binders) of human NR3A ligand-binding domain. AID 1259313. NR3A LBD differential scanning fluorimetry, Tm shift; 0% = protein alone, 100% = glycine-bound protein. hit rate 2.5% among 340,000. Tm shift relative to glycine control, % at 25 µM;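 active means melting temperature shift of at least 10% of the positive control shift, at one fixed dose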
The depositor's hits bear a star; u = inconclusive; x = no result given. Only some compounds are listed: those with a hit (about 5.2% of all), similar ones and a draw of the others.

SMILES | Vif imaging | SMARCA2 activ | NadD block | SKN-1 block | esBAF inh | NR3A LBD binder
O=C(N/N=C/c1ccc(F)cc1)c1ccccc1 | -1.3 | 3.0 | -4.7 | 12.1 | x | -17.1
COc1cc(/C=N\NC(=O)c2ccc(-c3ccccc3)cc2)cc(OC)c1O | -4.1 | 1.9 | 6.0 | 2.4 | x | 11.8*
NC(=O)c1ccccc1OCC(=O)NS(=O)(=O)c1ccccc1 | 56.1* | -3.0 | -2.8 | -10.0 | -6.1 | 1.1
Cc1cc(Nc2ccc([N+](=O)[O-])cc2)c2ccccc2n1 | -6.3 | 7.3 | -0.2 | -3.1 | 0.5 | -0.7
Cc1ccc(OCCSc2nc(NC(C)C)nc(NC(C)C)n2)cc1 | x | -4.5 | -0.6 | 14.4 | -4.9 | 23.1*
Fc1ccc2nc(Nc3nc4cc5c(cc4s3)OCO5)sc2c1 | -1.4 | 3.4 | 23.2 | 1.9 | x | 30.6*
Cc1ccc(C(=O)Nc2nnc(S(=O)(=O)N3CCOCC3)s2)cc1 | 5.7 | -2.0 | -2.5 | 10.9 | 8.3 | -20.1
CN(CC(=O)Nc1cccc(F)c1)C(=O)CCNC(=O)c1ccc(Br)cc1 | -6.0 | -0.3 | -0.5 | 16.0 | 23.4 | -2.3
Cc1ccc(C(=O)Oc2ccc([N+](=O)[O-])cc2)cc1S(=O)(=O)N1CCCCCC1 | -11.1 | -4.2 | -6.3 | 1.2 | 6.0 | 12.7*
CC1CCCCN1C(=O)COC(=O)C1CCN(S(=O)(=O)c2ccc(Cl)c(C(F)(F)F)c2)CC1 (stereo not given) | -14.1 | -1.0 | -3.8 | 0.4 | 1.7 | 20.8*
CO[C@H]1CN(C)C(=O)c2ccc(NC(=O)NC(C)C)cc2OC[C@H](C)N(CC2CC2)C[C@@H]1C | x | x | x | x | 4.1 | x
O=C(Cc1ccccn1)NCC[C@H]1CC[C@H](NC(=O)CN2CCOCC2)[C@@H](CO)O1 | x | x | x | x | -3.0 | x
O=C1C(Cl)=C(NCCc2ccccc2)C(=O)N1CCc1ccccc1 | -5.2 | 7.9* | -0.8 | 24.4 | u | -9.9
COC(=O)C[C@H]1C[C@@H]2c3cc(NC(=O)NC4CCCC4)ccc3O[C@@H]2[C@H](CO)O1 | x | x | x | x | -3.8 | x
O=CN/C=C/c1cccc(O)c1 | -9.7 | -0.2 | 0.6 | -11.3 | x | 14.0*
C[C@@H]1CN([C@@H](C)CO)C(=O)Cc2cc(N(C)C)ccc2O[C@H]1CN(C)Cc1ccc(Oc2ccccc2)cc1 | x | x | x | x | -5.4 | x
Nc1n[nH]c(N)c1N=Nc1ccc(Cl)cc1Cl | -4.5 | 3.3 | 2.2 | 7.0 | x | 20.1*
CSCCC(c1nc2ccccc2[nH]1)n1c(-c2ccc(C)cc2)nc2ccccc21 (stereo not given) | x | -0.7 | x | 18.0 | x | x
O=C(NCCCn1ccnc1)C(=O)NCC(c1cccnc1)N1CCN(c2ccccc2)CC1 (stereo not given) | 53.7* | -1.1 | -1.7 | 3.2 | 10.2 | 2.7
CNC[C@H]1Oc2ccc(NC(=O)Cc3cn(C)c4ccccc34)cc2CC(=O)N([C@H](C)CO)C[C@H]1C | x | x | x | x | 0.7 | x
COc1cccc(COc2cc3ccccc3nc2C)c1 | -31.9 | -4.9 | 6.5 | 44.6* | 1.4 | 1.8
CCOC(=O)c1cc(C#N)c(Oc2ccccc2)nc1-c1ccccc1 | 3.1 | -2.1 | -3.6 | 22.8 | x | 12.5*
O=C1NC(=Nc2ccccc2)S/C1=C\C=C\c1ccco1 | -0.9 | 3.0 | 29.0 | 8.3 | x | 10.7*
Cn1c(=O)c2c(nc(SCCN3CCOCC3)n2Cc2ccccc2Cl)n(C)c1=O | 3.0 | -1.0 | -1.3 | 3.9 | -1.7 | -2.3
COc1ccc(CNc2ccc(-c3ccccc3OC)nn2)cc1 | u | -1.4 | 9.9 | 10.7 | 33.7 | -0.2
SMILES | Vif imaging | SMARCA2 activ | NadD block | SKN-1 block | esBAF inh | NR3A LBD binder
COCc1cc(C)c2c(N)c(C#N)sc2n1 | -0.7 | 7.9* | 2.1 | -16.4 | -3.0 | -1.8
Oc1ccc(Cl)cc1N=Nc1ccccc1 | -3.6 | -1.8 | -8.6 | 7.2 | -0.4 | 0.0
CCCCN1CC(O)=C(c2nc3ccccc3s2)C1=N | -1.1 | 7.2 | 1.0 | 7.1 | 58.3* | 1.5
CC(=O)Nc1ccc2nc(NC(=O)COc3ccccc3C)sc2c1 | -2.5 | 2.6 | -9.3 | 9.5 | 22.3 | 23.2*
CCn1ccc(C(=O)Nc2ccc(Cl)cn2)n1 | 2.0 | 4.6 | 1.1 | -8.8 | 48.4* | 2.7
Cc1noc(/C=C/c2ccco2)c1S(=O)(=O)N1CCC(C(=O)N2CCc3ccccc3C2)CC1 | -15.3 | x | 46.9* | 8.5 | 0.7 | -2.7
CCCNC(=O)[C@@H]1[C@@H](CO)[C@@H]2Cn3c(ccc(-c4cncnc4)c3=O)[C@H]1N2C(=O)Nc1ccccc1 | x | x | x | x | 3.2 | x
COc1ccc(Cl)cc1C=CC=NNS(=O)(=O)c1ccc(C)cc1 | -10.3 | -3.6 | 3.8 | 6.7 | x | 20.3*
C[C@@H]1CN([C@@H](C)CO)C(=O)c2cc(NC(=O)CCN3CCOCC3)ccc2O[C@@H]1CN(C)Cc1ccc2c(c1)OCO2 | x | x | x | x | -4.4 | x
COC(=O)c1cccc(NC(=O)/C=C/c2cccc([N+](=O)[O-])c2)c1 | -8.1 | -1.8 | -10.6 | -6.8 | x | 17.4*
CCOC(=O)c1c(C)[nH]c(N=Nc2ccccc2C)c1C | x | 1.9 | -4.9 | 10.3 | 48.4* | -2.7
COc1ccc(-c2csc(NC(=S)NC(=O)/C=C/c3ccco3)n2)cc1OC | x | 0.1 | 3.5 | -8.8 | -6.3 | 12.6*
CCC(=O)Nc1ccc2c(c1)C(=O)N(C)C[C@@H](OC)[C@@H](C)CN(Cc1ccncc1)[C@H](C)CO2 | x | x | x | x | 2.5 | x
COC(=O)[C@H](CCSC)NC(=O)Nc1ccc(C)cc1 | 6.8 | -1.1 | 2.8 | -2.7 | -1.1 | 11.2*
O=C(O)c1ccccc1NS(=O)(=O)c1ccc(N/N=C/c2cccc(O)c2O)c([N+](=O)[O-])c1 | -1.3 | -2.8 | 19.1 | 7.0 | -12.5 | 31.8*
CCOC1=CC2=C(C(=O)C(Cl)=CC2=O)[C@@H]2CN(S(=O)(=O)c3ccc(C)cc3)[C@@H](c3ccccc3)[C@H]12 | -0.7 | 4.6 | 37.3* | 9.1 | -25.9 | x
C=C1C(=O)O[C@@H]2[C@H]1[C@@H](OC(=O)/C(C)=C/C)C/C(C)=C\C(=O)/C=C(\C)[C@@H]2O | 97.1* | 1.8 | 2.2 | 18.7 | -86.2 | 3.2
C[C@@H]1CN([C@H](C)CO)C(=O)c2cc(NS(=O)(=O)c3cccs3)ccc2O[C@@H](C)CCCCO[C@H]1CN(C)C(=O)Nc1ccc(F)cc1 | x | x | x | x | -2.5 | x
Cc1ccccc1S(=O)(=O)N1CC[C@@H]2[C@H]1c1cc(-c3ccc(C#N)cc3)ccc1N[C@@H]2CO | x | x | x | x | -3.2 | x
Cc1cccc(N(O)C(=O)Nc2cccc(Cl)c2)c1 | -2.6 | 2.8 | -7.9 | 10.9 | 51.1* | -6.0
CC(=O)c1cccc(NC(=O)/C=C/c2ccc([N+](=O)[O-])s2)c1 | 20.9 | 4.2 | -3.7 | -3.0 | x | 10.1*
C[C@H](CO)N1C[C@H](C)[C@@H](CN(C)C(=O)Nc2ccc(C(F)(F)F)cc2)Oc2c(NC(=O)Nc3ccccc3)cccc2C1=O | -4.0 | -0.2 | -7.9 | 18.8 | 9.9 | 14.7*
CO[C@H](C(=O)N(C)C[C@H]1OCc2ccccc2-c2c(n(C)c3ccccc23)C(=O)N([C@@H](C)CO)C[C@H]1C)c1ccccc1 | x | x | x | x | 4.3 | x
CC1=Nc2ccccc2/C1=C\c1nc(-c2ccccc2)oc1O | -7.8 | -1.8 | 15.3 | -6.3 | 4.3 | 10.2*
COCc1cc(=O)[nH]c(Nc2nc3ccccc3o2)n1 | -20.0 | 2.6 | -1.6 | 10.5 | 49.8* | -5.2
O=C(C[C@@H]1CC[C@H]2[C@@H](COC[C@H](O)CN2Cc2ccc(F)cc2)O1)NCc1ccccc1Cl | x | x | x | x | -5.0 | x
CCCCc1nc2cc(C(=O)N(C)C3CCOCC3)ccc2o1 | 1.3 | 5.5 | -5.8 | -1.2 | 93.7* | -1.3
